The results in this text go back to publication PMC7862700, “An all-to-all approach to the identification of sequence-specific readers for epigenetic DNA modifications on cytosine”.

Common to all, as to assay: DAPPL (digital affinity profiling via proximity ligation, sequencing); 10 mM Tris-HCl pH 7.5, 50 mM NaCl, 1 mM DTT, 4% glycerol, room temperature, 30 min; GST-TFs on glutathione beads, 16-mer random dsDNA library, 0.1% formaldehyde crosslink after washing; high values mean tight binding
For one test, the target named is T1, FLI1 (Homo sapiens, UniProt Q01543 1-452).
T1 sequence: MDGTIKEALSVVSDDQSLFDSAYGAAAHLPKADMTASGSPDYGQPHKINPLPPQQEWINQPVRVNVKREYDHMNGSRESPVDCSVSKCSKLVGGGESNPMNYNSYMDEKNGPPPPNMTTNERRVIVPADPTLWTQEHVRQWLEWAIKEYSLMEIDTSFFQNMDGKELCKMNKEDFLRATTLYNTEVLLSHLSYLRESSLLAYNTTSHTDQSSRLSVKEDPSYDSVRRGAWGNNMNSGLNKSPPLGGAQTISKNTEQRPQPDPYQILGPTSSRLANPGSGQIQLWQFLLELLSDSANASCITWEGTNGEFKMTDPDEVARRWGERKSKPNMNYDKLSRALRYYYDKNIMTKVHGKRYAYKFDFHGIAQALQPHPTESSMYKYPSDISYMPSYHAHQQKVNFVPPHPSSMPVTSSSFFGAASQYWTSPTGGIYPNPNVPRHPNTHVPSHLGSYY
The settings on record: protein: recombinant; tags: N-terminal GST; dsDNA, one strand shown. Put shortly: (§1)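 Human transcription factors were made in yeast as GST fusions, captured on glutathione beads and barcoded with DNA. With a tag-only sample included, the pool was incubated with 200 nmole of a random double-stranded 16-mer DNA library in Tris/NaCl/DTT/glycerol buffer at room temperature for 30 min, then crosslinked with 0.1% formaldehyde after washing, ligated by proximity, amplified and sequenced. For binding signal, each hexamer's read frequency for a factor is divided by its frequency for the tag-only sample.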

The target in the next test is T2, ELK1 (Homo sapiens, UniProt P19419 1-428).
T2 sequence: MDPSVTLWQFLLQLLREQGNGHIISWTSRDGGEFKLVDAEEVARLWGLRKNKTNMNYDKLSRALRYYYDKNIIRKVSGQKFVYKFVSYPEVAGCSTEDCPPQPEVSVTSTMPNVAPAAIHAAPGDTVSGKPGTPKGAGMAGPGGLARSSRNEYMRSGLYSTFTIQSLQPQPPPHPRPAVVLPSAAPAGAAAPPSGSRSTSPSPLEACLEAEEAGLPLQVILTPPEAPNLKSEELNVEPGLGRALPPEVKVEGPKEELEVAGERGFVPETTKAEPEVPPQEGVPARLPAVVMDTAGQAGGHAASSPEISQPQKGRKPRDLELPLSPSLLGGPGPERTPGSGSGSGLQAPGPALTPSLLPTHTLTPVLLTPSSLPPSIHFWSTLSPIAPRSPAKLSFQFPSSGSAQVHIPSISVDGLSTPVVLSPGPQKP
Conditions: protein: recombinant; tags: N-terminal GST; dsDNA, one strand shown. Put shortly: as §1

The target of a further test is T3, GABPA (Homo sapiens, UniProt Q06546 1-454).
T3 sequence: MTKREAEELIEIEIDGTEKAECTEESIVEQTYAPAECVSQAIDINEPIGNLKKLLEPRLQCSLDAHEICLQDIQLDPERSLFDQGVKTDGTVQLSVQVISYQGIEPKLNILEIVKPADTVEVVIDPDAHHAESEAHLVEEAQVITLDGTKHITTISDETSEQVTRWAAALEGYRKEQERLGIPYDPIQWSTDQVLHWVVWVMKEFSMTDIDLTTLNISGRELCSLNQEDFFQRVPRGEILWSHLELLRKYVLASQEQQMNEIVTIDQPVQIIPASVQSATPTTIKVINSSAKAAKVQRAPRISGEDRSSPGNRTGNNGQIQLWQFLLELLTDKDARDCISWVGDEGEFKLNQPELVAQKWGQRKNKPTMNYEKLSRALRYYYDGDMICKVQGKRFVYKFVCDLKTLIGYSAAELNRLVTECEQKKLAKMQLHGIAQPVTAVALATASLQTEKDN
Conditions: protein: recombinant; tags: N-terminal GST; dsDNA, one strand shown. In a few lines:
as §1

For the next test, the target named is T4, ERG (Homo sapiens, UniProt P11308 1-479).
T4 sequence: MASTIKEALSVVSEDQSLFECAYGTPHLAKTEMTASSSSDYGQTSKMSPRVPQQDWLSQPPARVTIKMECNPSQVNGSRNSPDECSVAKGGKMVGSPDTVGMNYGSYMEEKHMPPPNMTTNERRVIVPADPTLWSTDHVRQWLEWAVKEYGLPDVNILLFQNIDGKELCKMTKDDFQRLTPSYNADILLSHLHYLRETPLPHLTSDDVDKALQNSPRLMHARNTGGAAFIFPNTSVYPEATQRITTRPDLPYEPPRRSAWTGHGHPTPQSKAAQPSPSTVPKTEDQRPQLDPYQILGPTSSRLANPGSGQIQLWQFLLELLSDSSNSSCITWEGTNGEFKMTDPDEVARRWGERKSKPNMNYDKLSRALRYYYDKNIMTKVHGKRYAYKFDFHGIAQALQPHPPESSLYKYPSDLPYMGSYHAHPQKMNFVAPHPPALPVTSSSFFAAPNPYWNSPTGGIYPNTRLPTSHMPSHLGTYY
The settings on record: protein: recombinant; tags: N-terminal GST; dsDNA, one strand shown. In a few lines: as §1

For another test, the target named is ELF1 (Homo sapiens, UniProt P32519 1-619). Conditions: protein: recombinant; tags: N-terminal GST; dsDNA, one strand shown. In a few lines: as §1
A further test has as its target T5, EHF (Homo sapiens, UniProt Q9NZC4 1-300).
T5 sequence: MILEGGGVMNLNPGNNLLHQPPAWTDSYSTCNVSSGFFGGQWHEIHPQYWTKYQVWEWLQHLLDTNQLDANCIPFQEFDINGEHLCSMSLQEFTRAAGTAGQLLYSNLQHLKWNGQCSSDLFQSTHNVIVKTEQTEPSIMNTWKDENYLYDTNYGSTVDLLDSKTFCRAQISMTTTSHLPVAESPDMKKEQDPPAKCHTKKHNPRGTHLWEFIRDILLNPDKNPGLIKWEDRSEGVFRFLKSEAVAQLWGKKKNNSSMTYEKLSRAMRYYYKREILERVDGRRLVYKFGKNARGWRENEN
Conditions: protein: recombinant; tags: N-terminal GST; dsDNA, one strand shown. In a few lines: as §1

The target in another test is SPI1 (Homo sapiens, UniProt P17947 1-270). Conditions: protein: recombinant; tags: N-terminal GST; dsDNA, one strand shown. Put shortly: as §1
A further test deals with SPIB (Homo sapiens, UniProt Q01892 1-262). Conditions: protein: recombinant; tags: N-terminal GST; dsDNA, one strand shown. Put shortly:
as §1

For another test, the target named is T6, ELK3 (Homo sapiens, UniProt P41970 1-407).
T6 sequence: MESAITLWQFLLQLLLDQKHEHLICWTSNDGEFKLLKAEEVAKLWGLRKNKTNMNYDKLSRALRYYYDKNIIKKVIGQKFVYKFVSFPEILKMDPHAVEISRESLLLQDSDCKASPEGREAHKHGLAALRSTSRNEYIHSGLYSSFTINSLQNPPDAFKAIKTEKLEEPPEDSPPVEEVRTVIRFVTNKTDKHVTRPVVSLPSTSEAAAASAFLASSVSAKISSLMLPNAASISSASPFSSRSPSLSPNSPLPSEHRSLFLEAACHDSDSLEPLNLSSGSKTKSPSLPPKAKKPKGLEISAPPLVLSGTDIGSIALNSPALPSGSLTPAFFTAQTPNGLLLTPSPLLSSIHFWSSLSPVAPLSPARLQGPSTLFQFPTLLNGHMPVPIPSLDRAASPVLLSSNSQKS
The settings on record: protein: recombinant; tags: N-terminal GST; dsDNA, one strand shown. In a few lines:
as §1

For a further test, the target named is T7, FEV (Homo sapiens, UniProt Q99581 1-238).
T7 sequence: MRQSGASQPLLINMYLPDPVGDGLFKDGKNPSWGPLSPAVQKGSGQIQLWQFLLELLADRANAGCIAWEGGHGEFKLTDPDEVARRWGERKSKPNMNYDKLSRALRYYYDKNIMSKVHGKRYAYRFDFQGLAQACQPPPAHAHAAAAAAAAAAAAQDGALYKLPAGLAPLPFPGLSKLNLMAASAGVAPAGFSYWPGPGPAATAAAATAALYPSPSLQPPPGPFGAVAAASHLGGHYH
Conditions: protein: recombinant; tags: N-terminal GST; dsDNA, one strand shown. In a few lines: as §1

A further test addresses ETV5 (Homo sapiens, UniProt P41161 1-510). The settings on record: protein: recombinant; tags: N-terminal GST; dsDNA, one strand shown. Put shortly: as §1
Another test addresses HSF1 (Homo sapiens, UniProt Q00613 1-529). The settings on record: protein: recombinant; tags: N-terminal GST; chain copies: 3; dsDNA, one strand shown. Put shortly:
as §1

For a further test, the target named is T8, SPIC (Homo sapiens, UniProt Q8N5J4 1-248).
T8 sequence: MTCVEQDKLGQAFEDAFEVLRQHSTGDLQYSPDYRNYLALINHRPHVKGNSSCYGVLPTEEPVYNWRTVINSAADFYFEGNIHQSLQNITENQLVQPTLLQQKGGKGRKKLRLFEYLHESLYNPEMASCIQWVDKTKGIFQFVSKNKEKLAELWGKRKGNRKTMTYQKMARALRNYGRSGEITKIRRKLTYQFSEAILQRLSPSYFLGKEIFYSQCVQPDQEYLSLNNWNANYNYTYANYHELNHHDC
Conditions: protein: recombinant; tags: N-terminal GST; dsDNA, one strand shown. In a few lines: as §1

For another test, the target named is ELF4 (Homo sapiens, UniProt Q99607 1-663). Conditions: protein: recombinant; tags: N-terminal GST; dsDNA, one strand shown. In a few lines:
as §1

A further test concerns the target T9, ELK4 (Homo sapiens, UniProt P28324-2 1-405).
T9 sequence: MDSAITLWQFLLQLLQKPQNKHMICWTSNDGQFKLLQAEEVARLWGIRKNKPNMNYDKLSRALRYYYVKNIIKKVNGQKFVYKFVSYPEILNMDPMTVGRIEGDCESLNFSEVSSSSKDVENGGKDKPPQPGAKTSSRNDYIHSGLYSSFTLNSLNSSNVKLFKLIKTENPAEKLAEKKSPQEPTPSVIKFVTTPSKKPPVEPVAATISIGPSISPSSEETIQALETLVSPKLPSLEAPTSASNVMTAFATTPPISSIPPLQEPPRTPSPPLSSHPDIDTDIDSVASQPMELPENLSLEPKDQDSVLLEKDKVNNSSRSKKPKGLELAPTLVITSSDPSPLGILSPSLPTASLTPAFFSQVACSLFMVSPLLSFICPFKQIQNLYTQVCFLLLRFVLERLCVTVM
Conditions: protein: recombinant; tags: N-terminal GST; dsDNA, one strand shown. Put shortly:
as §1

Another test deals with T10, ETV2 (Homo sapiens, UniProt O00321 1-342).
T10 sequence: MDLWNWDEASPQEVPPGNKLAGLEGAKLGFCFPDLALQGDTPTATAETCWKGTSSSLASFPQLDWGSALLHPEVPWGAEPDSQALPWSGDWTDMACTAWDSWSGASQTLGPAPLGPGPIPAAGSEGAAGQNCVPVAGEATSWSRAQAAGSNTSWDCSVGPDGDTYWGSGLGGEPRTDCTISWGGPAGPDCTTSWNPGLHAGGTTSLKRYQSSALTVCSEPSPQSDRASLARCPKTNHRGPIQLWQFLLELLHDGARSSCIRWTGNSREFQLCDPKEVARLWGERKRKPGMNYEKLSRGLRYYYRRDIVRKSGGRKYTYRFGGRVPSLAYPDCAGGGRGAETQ
The settings on record: protein: recombinant; tags: N-terminal GST; dsDNA, one strand shown. In a few lines: as §1

For another test, the target named is T11, ELF3 (Homo sapiens, UniProt P78545 1-371).
T11 sequence: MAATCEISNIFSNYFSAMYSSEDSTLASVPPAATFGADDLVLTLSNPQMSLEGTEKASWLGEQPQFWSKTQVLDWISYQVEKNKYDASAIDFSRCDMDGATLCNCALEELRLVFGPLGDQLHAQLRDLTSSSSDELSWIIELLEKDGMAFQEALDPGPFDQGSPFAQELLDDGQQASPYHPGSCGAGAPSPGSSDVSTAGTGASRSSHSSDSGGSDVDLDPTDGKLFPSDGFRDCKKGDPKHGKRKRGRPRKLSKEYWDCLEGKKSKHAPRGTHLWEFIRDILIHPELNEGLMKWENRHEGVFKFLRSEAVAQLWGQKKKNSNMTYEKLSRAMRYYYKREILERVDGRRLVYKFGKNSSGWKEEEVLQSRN
Conditions: protein: recombinant; tags: N-terminal GST; dsDNA, one strand shown. Put shortly:
as §1

Another test concerns the target ETV1 (Homo sapiens, UniProt P50549 1-477). Conditions: protein: recombinant; tags: N-terminal GST; dsDNA, one strand shown. In a few lines: as §1

Sequence of ETV5 (P41161 whole entry): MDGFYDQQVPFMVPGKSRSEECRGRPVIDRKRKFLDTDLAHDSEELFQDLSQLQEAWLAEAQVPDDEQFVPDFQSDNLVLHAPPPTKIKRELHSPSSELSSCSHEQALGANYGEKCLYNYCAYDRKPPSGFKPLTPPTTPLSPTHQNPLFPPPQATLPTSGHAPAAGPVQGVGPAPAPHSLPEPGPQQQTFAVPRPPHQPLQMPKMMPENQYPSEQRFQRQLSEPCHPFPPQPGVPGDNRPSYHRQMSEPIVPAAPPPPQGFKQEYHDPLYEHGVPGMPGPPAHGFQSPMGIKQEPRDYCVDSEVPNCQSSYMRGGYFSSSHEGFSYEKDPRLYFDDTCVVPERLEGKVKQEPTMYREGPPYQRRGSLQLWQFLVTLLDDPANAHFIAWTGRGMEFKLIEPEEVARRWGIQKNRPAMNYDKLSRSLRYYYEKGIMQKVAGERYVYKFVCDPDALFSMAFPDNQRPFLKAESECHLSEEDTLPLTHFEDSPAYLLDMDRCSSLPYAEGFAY
Sequence of ETV1 (P50549 whole entry): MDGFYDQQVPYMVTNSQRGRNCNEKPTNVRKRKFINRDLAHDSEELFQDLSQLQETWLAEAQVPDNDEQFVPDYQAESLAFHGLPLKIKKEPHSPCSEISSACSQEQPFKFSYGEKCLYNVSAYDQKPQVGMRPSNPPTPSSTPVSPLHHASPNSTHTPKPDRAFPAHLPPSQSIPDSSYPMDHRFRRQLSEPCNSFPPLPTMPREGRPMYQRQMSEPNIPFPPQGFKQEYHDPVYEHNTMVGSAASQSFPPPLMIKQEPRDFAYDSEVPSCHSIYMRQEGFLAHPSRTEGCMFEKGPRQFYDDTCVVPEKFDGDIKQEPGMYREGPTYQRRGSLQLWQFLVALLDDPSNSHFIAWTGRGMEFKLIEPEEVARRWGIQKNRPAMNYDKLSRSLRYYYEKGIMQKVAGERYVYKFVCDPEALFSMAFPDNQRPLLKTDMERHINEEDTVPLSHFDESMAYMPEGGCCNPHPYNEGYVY
Sequence of ELF1 (P32519 whole entry): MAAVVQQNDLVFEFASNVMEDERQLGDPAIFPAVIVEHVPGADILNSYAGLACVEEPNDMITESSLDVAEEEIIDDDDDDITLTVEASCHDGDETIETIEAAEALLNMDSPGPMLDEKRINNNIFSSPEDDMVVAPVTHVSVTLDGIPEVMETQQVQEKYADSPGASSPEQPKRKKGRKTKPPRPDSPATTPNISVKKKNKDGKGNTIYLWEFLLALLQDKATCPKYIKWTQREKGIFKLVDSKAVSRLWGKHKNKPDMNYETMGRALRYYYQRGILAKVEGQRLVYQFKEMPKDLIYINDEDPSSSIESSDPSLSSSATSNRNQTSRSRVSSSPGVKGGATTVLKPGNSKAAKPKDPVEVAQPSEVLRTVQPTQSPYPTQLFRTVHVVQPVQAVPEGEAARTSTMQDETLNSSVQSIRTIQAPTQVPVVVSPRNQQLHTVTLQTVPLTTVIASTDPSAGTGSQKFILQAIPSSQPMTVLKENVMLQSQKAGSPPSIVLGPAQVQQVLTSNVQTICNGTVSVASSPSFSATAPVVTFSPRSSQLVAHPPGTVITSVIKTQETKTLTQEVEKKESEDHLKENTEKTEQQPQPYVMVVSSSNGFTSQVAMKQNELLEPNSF
Sequence of HSF1 (Q00613 whole entry): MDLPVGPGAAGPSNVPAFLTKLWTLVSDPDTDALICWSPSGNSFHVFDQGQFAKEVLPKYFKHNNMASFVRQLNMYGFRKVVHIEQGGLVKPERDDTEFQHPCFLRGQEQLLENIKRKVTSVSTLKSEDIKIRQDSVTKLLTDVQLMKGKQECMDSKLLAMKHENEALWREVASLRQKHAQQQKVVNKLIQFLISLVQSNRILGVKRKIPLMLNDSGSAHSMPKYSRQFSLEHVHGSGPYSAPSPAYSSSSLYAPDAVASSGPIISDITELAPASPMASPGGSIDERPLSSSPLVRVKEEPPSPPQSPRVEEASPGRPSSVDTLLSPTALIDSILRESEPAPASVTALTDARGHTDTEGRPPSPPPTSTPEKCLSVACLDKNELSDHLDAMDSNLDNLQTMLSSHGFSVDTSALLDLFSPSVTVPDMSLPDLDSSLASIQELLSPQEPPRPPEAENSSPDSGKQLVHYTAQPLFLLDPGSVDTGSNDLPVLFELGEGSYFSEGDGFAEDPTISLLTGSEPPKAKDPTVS
Sequence of ELF4 (Q99607 whole entry): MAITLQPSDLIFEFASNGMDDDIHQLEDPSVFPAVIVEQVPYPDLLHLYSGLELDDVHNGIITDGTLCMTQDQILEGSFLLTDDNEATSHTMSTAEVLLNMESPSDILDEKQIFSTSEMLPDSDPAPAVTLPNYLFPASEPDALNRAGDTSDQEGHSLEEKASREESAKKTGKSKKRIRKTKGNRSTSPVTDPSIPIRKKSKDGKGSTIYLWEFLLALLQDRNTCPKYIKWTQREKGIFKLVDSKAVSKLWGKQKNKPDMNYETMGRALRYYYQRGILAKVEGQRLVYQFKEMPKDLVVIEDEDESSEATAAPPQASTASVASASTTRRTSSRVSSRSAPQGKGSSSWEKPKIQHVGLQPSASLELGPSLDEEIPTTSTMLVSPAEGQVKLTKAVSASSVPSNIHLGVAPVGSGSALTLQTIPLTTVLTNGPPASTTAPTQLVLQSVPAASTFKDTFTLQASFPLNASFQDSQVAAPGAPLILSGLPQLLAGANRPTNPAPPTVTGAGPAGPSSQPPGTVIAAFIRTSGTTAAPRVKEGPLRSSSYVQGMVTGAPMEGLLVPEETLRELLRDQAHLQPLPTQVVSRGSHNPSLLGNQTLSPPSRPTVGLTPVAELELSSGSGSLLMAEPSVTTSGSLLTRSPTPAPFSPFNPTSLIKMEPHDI
Sequence of SPIB (Q01892 whole entry): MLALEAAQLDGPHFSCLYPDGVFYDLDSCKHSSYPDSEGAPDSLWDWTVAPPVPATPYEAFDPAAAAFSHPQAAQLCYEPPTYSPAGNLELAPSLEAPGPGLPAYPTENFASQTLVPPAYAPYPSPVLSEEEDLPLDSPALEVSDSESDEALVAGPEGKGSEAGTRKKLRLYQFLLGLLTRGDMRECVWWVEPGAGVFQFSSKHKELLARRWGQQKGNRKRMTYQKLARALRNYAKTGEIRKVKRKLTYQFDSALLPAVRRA

Turning to ATGTCC, the binding signal with FLI1 was 1.56 fold enrichment (6-mer frequency, TF over GST control); with ELK1 it was 1.53 fold enrichment (6-mer frequency, TF over GST control); in the test with GABPA, 1.54 fold enrichment (6-mer frequency, TF over GST control); with ERG it was 1.75 fold enrichment (6-mer frequency, TF over GST control); with ELF1, 1.58 fold enrichment (6-mer frequency, TF over GST control); in the test with EHF, 1.54 fold enrichment (6-mer frequency, TF over GST control). Further, the binding signal with SPI1 was 1.35 fold enrichment (6-mer frequency, TF over GST control); with SPIB, 1.55 fold enrichment (6-mer frequency, TF over GST control); with ELK3, 1.75 fold enrichment (6-mer frequency, TF over GST control); with FEV it was 1.84 fold enrichment (6-mer frequency, TF over GST control); with ETV5, 1.62 fold enrichment (6-mer frequency, TF over GST control); in the test with HSF1, 1.03 fold enrichment (6-mer frequency, TF over GST control). In addition, the binding signal with SPIC is 1.54 fold enrichment (6-mer frequency, TF over GST control); with ELF4, 1.51 fold enrichment (6-mer frequency, TF over GST control); with ELK4, 1.57 fold enrichment (6-mer frequency, TF over GST control); in the test with ETV2, 1.77 fold enrichment (6-mer frequency, TF over GST control); with ELF3, 1.85 fold enrichment (6-mer frequency, TF over GST control); in the test with ETV1 it was 1.66 fold enrichment (6-mer frequency, TF over GST control).
